Reference: publication PMC12136788
Where a chain is given by its changes, count along the chain named. In all, about 24,000 sequences were measured (“enrichment r”: median about 0.99, highest 2% from about 3.7 on). The entries come from a sample that favours the highest values as a whole.

T1: UNK ZnF1-3 (human, UniProt Q9C0B0 31-174)
T1 sequence: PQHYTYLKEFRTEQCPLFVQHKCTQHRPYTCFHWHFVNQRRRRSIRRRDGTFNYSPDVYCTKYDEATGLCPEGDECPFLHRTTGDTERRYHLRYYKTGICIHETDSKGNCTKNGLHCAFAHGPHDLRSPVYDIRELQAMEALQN

B1: 35626089_35772405_348_CDS_ENSG00000108100_ENST00000265375|human|control|control (ssRNA)
RNA: GGGAGUUCUACAGUCCGACGAUCGUCCGUCUGAGAUUUACUGAGGAAUAUUGUGCUGGCCCGAGGAUGAUCUGAAGGAUUGAAUUCCAUGUUCAAAUCGUCUAUGUUCUCCCGGUCGCUGAUGUGCUGCAGGUUGCAGCCCGUCAACAGAGGAUUGAGCAUCA
B2: chr2:216981417:216981418:+_ENSG00000079246_ENST00000392132|hu_hu|hu_hu_hu_mus_True|18_98 (ssRNA)
RNA: GGGAGUUCUACAGUCCGACGAUCCUGAUACUGGUCCCCACCAGAAAGGGCAUUAUCAGUGCCAUCUGUGCCAUAGAGGACUAACGCAAUCUCAUCUUUGCUCUCCGAAAAUACCUGUCGCUGUACAAACAUAGUCAUCACUUUCAACAGAGGAUUGAGCAUCA
B3: chr11:48616917:48616918:+_ENSMUSG00000020372_ENSMUST00000020640|mus_mus|FALSE|FALSE (ssRNA)
RNA: GGGAGUUCUACAGUCCGACGAUCGACGAUGAUAGGGUUGCUGCUGUUCGGGGAGAAGCGGACACAAGACACCCAUUCUGAAUGACUCUCAUCCUGGACCGUGUACUUGCAGACACCCAGAGUAUUCCAUAACUUUAUGGUCUUCAACAGAGGAUUGAGCAUCA
B4: chrX:71549400:71549401:+_ENSMUSG00000019087_ENSMUST00000019231|mus_hu|mus_mus_mus_hu_False|28_68 (ssRNA)
RNA: GGGAGUUCUACAGUCCGACGAUCGCAGUAGGAAGAGGGAAGCUCUUCAGUCCAGUGCGCUGCAGGGAGAAACAUGAACAACACGGACACCGUCCCACCCUCAACCCUCUCAGGUGUACAGGGUCACACAAUCUGGGUCAAAGACAACAGAGGAUUGAGCAUCA
B5: 23240013_23240133_1240_CDS_ENSG00000136243_ENST00000258742|human|control|control (ssRNA)
RNA: GGGAGUUCUACAGUCCGACGAUCACUACCAAAACCAGCCACAGAACUGCCACCUCCAAAGGCUGGGGCCACUGGAGCUCUGACAGGACCUGUUGCCAAGGAAGCUGGAAGUCCUGAAAAUCCAGGUGAUCCAAAACUGGAAGCCAACAGAGGAUUGAGCAUCA
B6: chr8:73282188:73282189:+_ENSMUSG00000031840_ENSMUST00000034301|mus_hu|FALSE|FALSE (ssRNA)
RNA: GGGAGUUCUACAGUCCGACGAUCUAGGGUGUCAUCUGGCCCCUCUUCACAACUGACAACUGUGGAUGGGGGUGAAUUUUAAAAAAAGGCGGGGGGGGGGGGUUCAGGAGGGUGAGCGGUGAGUUCACGGGGCCACGAGACACCCAACAGAGGAUUGAGCAUCA
B7: chr22:32879901:32879902:+_ENSG00000100225_ENST00000397426|hu_mus|hu_hu_hu_mus_False|78_78 (ssRNA)
RNA: GGGAGUUCUACAGUCCGACGAUCCUCUUCCAUACUCAUGGCAUCCUGAAUUGACUCAGCUUCAAAAUUUUGACUAGGCCCUUCCAUACUGUCAUCAGUCCAGGCAUCAAAUGGGGUGGCCUGUCCUUGGGAUGAAUCAGUCCCCAACAGAGGAUUGAGCAUCA
B8: chr14:66974463:66974464:+_ENSMUSG00000022044_ENSMUST00000074523|mus_hu|mus_mus_mus_hu_False|88_88 (ssRNA)
RNA: GGGAGUUCUACAGUCCGACGAUCUUGUAGGACGACUUAUUCAGGGGAUCAGACAAGAAGCAGGAGCAGAACAAGGACACCAGCGGGAGCUCCUUCAUCUUCUCUUUGUAGGCAGCAAGGGUCAUGUUUCUGGGAUCUGGUGGCCAACAGAGGAUUGAGCAUCA
B9: chr14:67424093:67424094:-_ENSMUSG00000022048_ENSMUST00000022629|mus_hu|FALSE|FALSE (ssRNA)
RNA: GGGAGUUCUACAGUCCGACGAUCGAGAGACGGGGUGUGGGGCCCCAAGGGGGACCCCAUGAACUGGCUGCUCCACAGUAACUAUCACAGGCUCUUAAAAAAAAAAACAAAAAAAAAAAAAGGAAGGAAGAAAGAAGUCUCAGACAACAGAGGAUUGAGCAUCA
B10: chr14:67424093:67424094:-_ENSMUSG00000022048_ENSMUST00000022629|mus_hu|motif|central (ssRNA)
RNA: B9 RNA with U82G, A83G
B11: chr6:43255143:43255144:+_ENSG00000146216_ENST00000259750|hu_mus|FALSE|FALSE (ssRNA)
RNA: GGGAGUUCUACAGUCCGACGAUCUCCUAGGCCUCCCCUUCUUUCAAUCUCCAAACCUGGGUGUUGUUGGUCCUACGGCAGAAGGGAGACUGAGGGGGGCACCUACACUCACAGUUAGGUUGGUGGCAAGGGGCAGGCCCAGGGCAACAGAGGAUUGAGCAUCA
B12: chr7:143080189:143080190:+_ENSG00000159840_ENST00000392910|hu_hu|FALSE|FALSE (ssRNA)
RNA: GGGAGUUCUACAGUCCGACGAUCUGGGGCUCCAGGACUGAACUUGGAAGCCACAGGAGUAAACUUAGGAGUCACUGGAGAAAACUUAGGGGCUGGAGCCGGAGAUGAGGCUGGGGGCCCUCGGGGCUGGGUGUUAGCCAAAGACAACAGAGGAUUGAGCAUCA
B13: 157127611_157127731_2631_3pUTR_ENSMUSG00000026469_ENSMUST00000027741|mouse|control|control (ssRNA)
RNA: GGGAGUUCUACAGUCCGACGAUCAUUAAAAGUAGCUUUGUGGAGGAGGUGCUGCUCCAAGCUGCACUUUCCCUGCAAGUGCUGCCAGUGUCUCUGCACUGGCUAUGAAGGAAGGGAAAAACUCUCCAUAGAAACUGACAGAAACAACAGAGGAUUGAGCAUCA
B14: chr15:81680702:81680703:-_ENSMUSG00000048546_ENSMUST00000050467|mus_mus|motif|central (ssRNA)
RNA: GGGAGUUCUACAGUCCGACGAUCGAGAGAGAGUUGAGGCUAGGGCCAGACUUAUUUGGGUGGCAGGCCCUGAGAAGACAGCGGGGUUGGGGGUUGUGGACACGGGGGUGGAGGGUGGGGGGGUGUCAGCCUCUCCCUGUUUCACAACAGAGGAUUGAGCAUCA
B15: 34053828_34053948_230_3pUTR_ENSMUSG00000051390_ENSMUST00000053429|mouse|control|control (ssRNA)
RNA: GGGAGUUCUACAGUCCGACGAUCUGGUCACCUCAGGGAAGGACACGUGUACCACUGCAGCUGCCGGCAGAGGCAGUGGCGGUGGAGCCAGUGACAGAGGCAGUGGGAGUGUGGCCCCACUGGGUGACAGAGCAGACGGCUCCACAACAGAGGAUUGAGCAUCA
B16: chr12:56499883:56499884:+_ENSMUSG00000021024_ENSMUST00000021412|mus_mus|FALSE|FALSE (ssRNA)
RNA: GGGAGUUCUACAGUCCGACGAUCGAUAGUAAUGUGACGGUCAAAACCGGCGCUGGAACCCCGGGACAUGGCGUUCCUGCUAUUUUAAACACAGUCUGCACCCCGUAGCACACACACCAGGGACCCAAGCCCCCUCCCGGAAGUCAACAGAGGAUUGAGCAUCA
B17: chr8:110352747:110352748:+_ENSG00000120533_ENST00000521662|hu_mus|FALSE|FALSE (ssRNA)
RNA: GGGAGUUCUACAGUCCGACGAUCCAGGGCUCUGCCUUUUGGAGUGAUUUCAGCCACCAAGUCAUCAACAGUAACGUGUUCUAGUCCUUUUUCUUUAAUUACCUCUUUACAGUGUGCCUUUAGCUGAUCCUUCCAGCCGCACUCCAACAGAGGAUUGAGCAUCA
B18: chr6:31457689:31457690:+_ENSMUSG00000025609_ENSMUST00000142469|perfect_dup|motif|central (ssRNA)
RNA: GGGAGUUCUACAGUCCGACGAUCUGAUCAGGUCUACCAGGUUGCCUUUAGGAGGAGUCAUGCUGUCAGGAAAGAAAUUUACGGAGGUGUCAAAGAGCUGAGUUCUUUGAGCAUAGGUAUGAUCCACAUCUGAAAAGCCAUAAUCAACAGAGGAUUGAGCAUCA
B19: chr12:25667166:25667167:+_ENSMUSG00000036333_ENSMUST00000066652|mus_mus|motif|central (ssRNA)
RNA: GGGAGUUCUACAGUCCGACGAUCUCUUCCACAUAAUUUAUCACACUCUGUGAUAUAAGAACCGACAUUUUCACAGAAAUCGGUAGCCGACUUUAAUUCACCGUGUCACGGCCUGGCCGAAGACGGCGCCCUCAGCUCUGCAGACAACAGAGGAUUGAGCAUCA
B20: chr19:8913615:8913616:-_ENSMUSG00000071658_ENSMUST00000096259|mus_hu|mus_mus_mus_hu_False|1_8 (ssRNA)
RNA: GGGAGUUCUACAGUCCGACGAUCAGGGUACCAAAACCUUCUGCCUGAAAUGGGUGCCCCACCCAGUAGGGAGUUGCAGCUGAAAGUAUCUGAUGCAGAAGCAGUGACUAUACGAAAGGAGGCCCCUGAUGCUCAGACGAGAUCCAACAGAGGAUUGAGCAUCA
B21: chr2:241070490:241070491:-_ENSG00000172428_ENST00000607357|hu_mus|FALSE|FALSE (ssRNA)
RNA: GGGAGUUCUACAGUCCGACGAUCUCACAGACAUGGAGCACAUAGGACCGGGCGGCCUCACUGGACAUCAUCAUCAUCAAAAAGGUCUUCAAAAUCAUUAAAAAAGUCUGCAUGAACGGCCUUCUCAUUGGCUGCCAGGUCCAUCAACAGAGGAUUGAGCAUCA
B22: chr11:100882373:100882374:+_ENSMUSG00000019302_ENSMUST00000044721|mus_mus|FALSE|FALSE (ssRNA)
RNA: GGGAGUUCUACAGUCCGACGAUCUUCCUGGUUAGUGUUGAUUUCCUUCAGUUCAUUUUCAAUCUUCUCGAAAUUGGCCUCUAAGUCGAUCAUGUCCCGAGGGAAGGGCACCUCUGGGUUUUCACCGGUGUCCAUAAUUGGGAUCAACAGAGGAUUGAGCAUCA

These binders were tested against T1, UNK ZnF1-3 (assay: nsRBNS (natural sequence RNA bind-n-seq); RBNS binding buffer (assumed for nsRBNS): 25 mM Tris pH 7.5, 150 mM KCl, 3 mM MgCl2, 0.01% Triton X-100, 500 ug/ml BSA, 20 U/ml SUPERase-In, 4 C; UNK is unkempt and MSI1 is Musashi-1; names of the RNAs are library labels; protein concentration not given here; high values mean tight binding).
For B1, the binding signal was 0.777 enrichment R.
For B2, the binding signal was 1.16 enrichment R.
With B3 the binding signal was 0.907 enrichment R.
For B4, the binding signal was 1.64 enrichment R.
With B5 the binding signal was 1.23 enrichment R.
B6 was tested, and the binding signal was 4.04 enrichment R.
B7 gave a binding signal of 1.23 enrichment R.
B8 showed a binding signal of 2 enrichment R.
For B9, the binding signal was 20.5 enrichment R.
Binder B10 has a binding signal of 7.78 enrichment R.
With B11 the binding signal was 0.766 enrichment R.
In the case of B12, the binding signal is reported as 1.45 enrichment R.
For B13, the binding signal was 0.603 enrichment R.
In the case of B14, the binding signal is reported as 4.46 enrichment R.
B15 was tested, and the binding signal was 0.895 enrichment R.
With B16 the binding signal was 0.679 enrichment R.
In the case of B17, the binding signal is reported as 0.801 enrichment R.
Binder B18 has a binding signal of 1.63 enrichment R.
Binder B19 has a binding signal of 0.699 enrichment R.
Binder B20 has a binding signal of 1.25 enrichment R.
In the case of B21, the binding signal is reported as 0.924 enrichment R.
For B22, the binding signal was 0.394 enrichment R.
